This is an account of results in PubChem BioAssay (EPA / NIEHS).

Activity calls are given as the source filed them. Rule for the calls: active = hit-call score of the fitted dose curve at least 0.9, where 1 is the maximum; inactive = score below 0.9.

Usually AC50 stands for the midpoint of the concentration-response curve, whichever way the signal moves.

The nature of assay [1]: ATG_GLI_CIS: Attagene CIS-FACTORIAL HepG2 Assay for human Zinc Finger Protein GLI1 (AID 2282945). As to conditions: HepG2, Attagene cis-factorial reporter mRNA, GLI element; actives raise or lower the signal. The gist of the method:
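HepG2 cells transiently transfected with cis-promoter multiplexed reporter units report endogenous transcription factor activity. After 24 h chemical exposure, reporter mRNA was quantified by RT-PCR, 6-FAM labelling, HpaI digestion and capillary electrophoresis, with bidirectional fitting against DMSO.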

In assay [2] the target is Bile acid receptor (Homo sapiens) (UniProt Q96RI1). The assay is described as follows: ATG_IR1_CIS: Attagene CIS-FACTORIAL HepG2 Assay for human Nuclear Receptor Subfamily 1 Group H Member 4 (NR1H4), IR1 submotif (AID 2282946). The note with it: IR1 reporter transcription, actives raise or lower the signal. In outline: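 Transient MRTU transfection, HepG2; 24 h dosing; RNA → RT-PCR → 6-FAM primer extension → HpaI digest → capillary electrophoresis fluorescence. Gain/loss of signal fitted relative to DMSO.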
Chain of Bile acid receptor (Homo sapiens) (Q96RI1 whole entry, looked up): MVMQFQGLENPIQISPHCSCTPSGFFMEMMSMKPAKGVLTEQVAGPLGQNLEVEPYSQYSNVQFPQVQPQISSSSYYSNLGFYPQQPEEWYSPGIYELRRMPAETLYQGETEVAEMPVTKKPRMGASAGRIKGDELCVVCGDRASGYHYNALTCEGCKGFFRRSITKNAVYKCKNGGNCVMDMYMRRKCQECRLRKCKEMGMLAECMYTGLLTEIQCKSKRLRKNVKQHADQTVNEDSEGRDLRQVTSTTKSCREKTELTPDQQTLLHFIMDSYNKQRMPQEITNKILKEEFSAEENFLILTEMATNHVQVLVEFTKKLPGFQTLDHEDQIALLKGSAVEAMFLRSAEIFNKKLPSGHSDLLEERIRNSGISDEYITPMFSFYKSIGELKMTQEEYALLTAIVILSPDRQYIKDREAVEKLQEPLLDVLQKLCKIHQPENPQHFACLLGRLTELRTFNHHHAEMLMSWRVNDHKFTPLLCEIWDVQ

A short description of assay [3]: ATG_GRE_CIS: Attagene CIS-FACTORIAL HepG2 Assay for human Glucocorticoid Response Elements (GRE) (AID 2282947). As to conditions: HepG2 GRE cis-reporter, Attagene multiplex mRNA; actives raise or lower the signal. In outline: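 HepG2 cells transiently transfected with multiple cis-promoter reporter units measure endogenous TF activity; 24 h compound exposure. Reporter mRNA quantified by RT-PCR, FAM labelling, HpaI digestion and capillary electrophoresis; bidirectional fit vs DMSO baseline.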

Assay [4] is described as follows: ATG_ISRE_CIS: Attagene CIS-FACTORIAL HepG2 Assay for human Interferon Regulatory Factor 1 (IRF1) binding to an Interferon-Stimulated Response Element (ISRE) (AID 2282948). As to conditions: HepG2 ISRE cis-reporter (Attagene), mRNA transcription readout; actives raise or lower the signal. In outline: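 HepG2 cells transiently transfected with multiplexed cis-promoter reporter units; after 24 h compound exposure, reporter mRNA quantified by RT-PCR, FAM labelling, HpaI digestion and capillary electrophoresis. Bidirectional fit versus DMSO baseline.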

The nature of assay [5]: ATG_M_32_CIS: Attagene CIS-FACTORIAL HepG2 Assay for M32 Transcription Factor (Internal Marker) (AID 2282949).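 Note: background control marker of the multiplexed CIS panel rather than a real target.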 As to conditions: HepG2 Attagene cis-factorial M32 reporter, mRNA; actives raise or lower the signal. The gist of the method: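 Following 24 h chemical exposure of HepG2 cells transiently expressing cis-promoter reporter constructs, reporter transcript levels were determined by RT-PCR with fluorescent labelling and capillary electrophoresis, then fitted bidirectionally against DMSO.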

Assay [6] in a line: ATG_M_06_CIS: Attagene CIS-FACTORIAL HepG2 Assay for M06 Transcription Factor (Internal Marker) (AID 2282950). The note with it: HepG2 Attagene CIS-FACTORIAL M06 internal marker reporter; actives raise or lower the signal. In outline: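 HepG2 liver cells, 24 h exposure. Reporter transcripts from transfected cis-element constructs quantified by RT-PCR/capillary electrophoresis fluorescence. Bidirectional curve fit against DMSO.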

Assay [7] has as its target Hypoxia-inducible factor 1-alpha (Homo sapiens) (UniProt Q16665). The experiment in a line: ATG_HIF1a_CIS: Attagene CIS-FACTORIAL HepG2 Assay for human Hypoxia Inducible Factor 1 (HIF1A) (AID 2282951). The note with it: HepG2 Attagene cis-factorial HIF1a reporter transcription; actives raise or lower the signal. In outline: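 Measures endogenous transcription-factor activity through cis-regulated reporter mRNA in HepG2. Cells dosed 24 h; transcripts quantified by RT-PCR with 6-FAM-labelled products separated by capillary electrophoresis; DMSO serves as negative control.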

The target in assay [8] is Hepatocyte nuclear factor 6 (Homo sapiens) (UniProt Q9UBC0). The assay is described as follows: ATG_HNF6_CIS: Attagene CIS-FACTORIAL HepG2 Assay for human Hepatocyte Nuclear Factor 6 (HNF6) (AID 2282952). The note with it: HepG2 Attagene cis-factorial HNF6 reporter transcription; actives raise or lower the signal. In outline:
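HepG2 cells transiently transfected with cis-element-driven multiplexed reporter units measuring endogenous transcription factor activity. After 24 h exposure, reporter mRNA quantified by RT-PCR, FAM-labelled fragments and capillary electrophoresis; bidirectional fitting versus DMSO.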

For assay [9], the target named is Heat shock factor protein 1 (Homo sapiens) (UniProt Q00613). The assay is described as follows: ATG_HSE_CIS: Attagene CIS-FACTORIAL HepG2 Assay for human Heat Shock Transcription Factor 1 (HSE) (AID 2282953). As to conditions: HepG2 HSE cis-reporter, Attagene RNA transcription; actives raise or lower the signal. The gist of the method:
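Endogenous transcription factor activity captured via cis-promoter reporter units transfected into HepG2; treatment lasted 24 h. Fluorescence intensity of reporter fragments analysed with bidirectional curve fitting, DMSO baseline.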

The nature of assay [10]: ATG_MRE_CIS: Attagene CIS-FACTORIAL HepG2 Assay for human Metal Responsive Element (MRE) (AID 2282954). The note with it: HepG2 MRE cis-reporter transcription, Attagene multiplex; actives raise or lower the signal. The gist of the method:
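HepG2 cells transiently transfected with multiple cis-element reporter units measure endogenous MTF1-driven transcription. After 24 h compound exposure, reporter mRNA is quantified by RT-PCR with 6-FAM labelling, HpaI digestion and capillary electrophoresis; bidirectional fits versus DMSO.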

Assay [11] is described as follows: ATG_PBREM_CIS: Attagene CIS-FACTORIAL HepG2 Assay for human Phenobarbital-responsive Enhancer Module (PBREM) (AID 2282955). As to conditions: HepG2 PBREM cis-reporter, Attagene multiplexed transcription; actives raise or lower the signal. In outline: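 Fluorescence of labelled reporter cDNA fragments, resolved by capillary electrophoresis, gives mRNA induction in transfected HepG2 cells treated for 24 h; DMSO serves as negative control and baseline.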

The target of assay [12] is Paired box protein Pax-6 (Homo sapiens) (UniProt P26367). The experiment in a line: ATG_Pax6_CIS: Attagene CIS-FACTORIAL HepG2 Assay for human Paired Box 6 (PAX6) (AID 2282956). The note with it: HepG2 CIS-FACTORIAL PAX6 reporter transcription, RNA readout; actives raise or lower the signal. In outline:
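HepG2 cells transiently transfected with multiplexed cis-promoter reporter units (endogenous TF activity) were dosed for 24 h. Reporter mRNA was quantified by RT-PCR, 6-FAM labeling, HpaI digestion and capillary electrophoresis; bidirectional fitting versus DMSO baseline.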

Assay [13] is described as follows: ATG_PXRE_CIS: Attagene CIS-FACTORIAL HepG2 Assay for human Pregnane X Receptor Element (PXRE) (AID 2282957). As to conditions: HepG2 Attagene CIS-FACTORIAL PXRE reporter, mRNA; actives raise or lower the signal. In outline: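 HepG2 cells transiently transfected with cis-element-driven multiplexed reporter units; after 24 h chemical exposure, reporter mRNA measured by RT-PCR, 6-FAM labelling, HpaI digestion and capillary electrophoresis. Bidirectional fitting relative to DMSO.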

Assay [14] is described as follows: ATG_PPRE_CIS: Attagene CIS-FACTORIAL HepG2 Assay for human Peroxisome Proliferator-activated Response Element (PPRE) (AID 2282958). As to conditions: HepG2 PPRE cis-element reporter, Attagene transcription factor profiling; actives raise or lower the signal. In outline: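 Cells are first transfected transiently with the multiplexed reporter library, then dosed for 24 h. Total RNA is reverse-transcribed, amplified, fluorescently end-labeled and HpaI-cut before capillary electrophoresis; activity is fitted bidirectionally against DMSO controls.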

A short description of assay [15]: ATG_RORE_CIS: Attagene CIS-FACTORIAL HepG2 Assay for human RAR-related Orphan Receptor Element (RORE) (AID 2282959). As to conditions: HepG2 Attagene cis-factorial RORE reporter, mRNA; actives raise or lower the signal. The gist of the method: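 Cells were HepG2 carrying transfected cis-regulated reporter constructs, dosed for 24 hours. Total RNA was reverse-transcribed and reporter cDNA amplified, fluorescently labeled and sized by capillary electrophoresis. Activity was fitted bidirectionally relative to DMSO.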

Assay [16] in a line: ATG_Sox_CIS: Attagene CIS-FACTORIAL HepG2 Assay for human SRY-box transcription factor (SOX) (AID 2282960). The note with it: HepG2 Attagene cis-factorial SOX reporter, mRNA; actives raise or lower the signal. The gist of the method:
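Transient MRTU transfection of HepG2; 24 h compound incubation; TriZol RNA, oligo(dT) RT, PCR, 6-FAM primer extension, HpaI cut, CE. Bidirectional fit, DMSO = baseline.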

Assay [17] concerns the target Transcription factor Sp1 (Homo sapiens) (UniProt P08047). The assay is described as follows: ATG_Sp1_CIS: Attagene CIS-FACTORIAL HepG2 Assay for human Specificity Protein 1 (Sp1) (AID 2282961). The note with it: HepG2 Sp1 cis-reporter transcription, actives raise or lower the signal. The gist of the method: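 Endogenous Sp1 activity was gauged in human liver HepG2 cells bearing transfected reporter units under a cis-regulating promoter. After 24 h dosing, reporter mRNA was quantified by RT-PCR with capillary electrophoresis, and activity fitted bidirectionally versus DMSO.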

A short description of assay [18]: ATG_SREBP_CIS: Attagene CIS-FACTORIAL HepG2 Assay for human Sterol Regulatory Element Binding (SREBP) (AID 2282962). The note with it: HepG2 Attagene cis-factorial SREBP reporter, mRNA; actives raise or lower the signal. The gist of the method:
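HepG2 cells transiently transfected with multiplexed cis-element reporter units report endogenous transcription factor activity. After 24 h of chemical exposure, reporter mRNA was quantified by RT-PCR, 6-FAM labelling, HpaI digestion and capillary electrophoresis; bidirectional fits used DMSO as baseline.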

The target of assay [19] is Signal transducer and activator of transcription 3 (Homo sapiens) (UniProt P40763). The experiment in a line: ATG_STAT3_CIS: Attagene CIS-FACTORIAL HepG2 Assay for human Signal Transducer and Activator of Transcription 3 (STAT3) (AID 2282963). The note with it: HepG2, Attagene cis-factorial STAT3 reporter transcription; actives raise or lower the signal. In outline:
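HepG2 cells transiently transfected with cis-element-driven multiple reporter transcription units; after 24 h chemical exposure, reporter mRNA measured by RT-PCR, 6-FAM primer-extension labelling, HpaI digestion and capillary electrophoresis. Bidirectional fitting versus DMSO baseline.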

A short description of assay [20]: ATG_TA_CIS: Attagene CIS-FACTORIAL HepG2 Assay for human TA Basal Promoter (AID 2282964). As to conditions: HepG2 Attagene CIS-factorial TA basal promoter reporter; actives raise or lower the signal. In outline: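 Fluorescence from labelled RT-PCR reporter fragments, separated by capillary electrophoresis, gives the signal. Cells: HepG2 transiently carrying multiple reporter units, 24 h chemical dosing. Gain or loss relative to DMSO.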

Chain of Paired box protein Pax-6 (Homo sapiens) (P26367 whole entry, looked up): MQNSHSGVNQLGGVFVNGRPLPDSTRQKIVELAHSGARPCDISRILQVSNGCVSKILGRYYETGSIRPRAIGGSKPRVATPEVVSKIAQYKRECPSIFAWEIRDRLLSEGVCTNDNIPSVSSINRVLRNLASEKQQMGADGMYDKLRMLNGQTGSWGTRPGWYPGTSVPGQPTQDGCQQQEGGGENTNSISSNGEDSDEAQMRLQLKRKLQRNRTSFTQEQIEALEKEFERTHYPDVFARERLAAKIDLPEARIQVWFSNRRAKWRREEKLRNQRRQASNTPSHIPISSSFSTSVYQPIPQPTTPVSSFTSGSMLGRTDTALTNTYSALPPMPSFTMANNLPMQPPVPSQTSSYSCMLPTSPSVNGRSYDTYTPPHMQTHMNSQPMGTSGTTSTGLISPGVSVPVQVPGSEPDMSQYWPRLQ
Chain of Transcription factor Sp1 (Homo sapiens) (P08047 whole entry, looked up): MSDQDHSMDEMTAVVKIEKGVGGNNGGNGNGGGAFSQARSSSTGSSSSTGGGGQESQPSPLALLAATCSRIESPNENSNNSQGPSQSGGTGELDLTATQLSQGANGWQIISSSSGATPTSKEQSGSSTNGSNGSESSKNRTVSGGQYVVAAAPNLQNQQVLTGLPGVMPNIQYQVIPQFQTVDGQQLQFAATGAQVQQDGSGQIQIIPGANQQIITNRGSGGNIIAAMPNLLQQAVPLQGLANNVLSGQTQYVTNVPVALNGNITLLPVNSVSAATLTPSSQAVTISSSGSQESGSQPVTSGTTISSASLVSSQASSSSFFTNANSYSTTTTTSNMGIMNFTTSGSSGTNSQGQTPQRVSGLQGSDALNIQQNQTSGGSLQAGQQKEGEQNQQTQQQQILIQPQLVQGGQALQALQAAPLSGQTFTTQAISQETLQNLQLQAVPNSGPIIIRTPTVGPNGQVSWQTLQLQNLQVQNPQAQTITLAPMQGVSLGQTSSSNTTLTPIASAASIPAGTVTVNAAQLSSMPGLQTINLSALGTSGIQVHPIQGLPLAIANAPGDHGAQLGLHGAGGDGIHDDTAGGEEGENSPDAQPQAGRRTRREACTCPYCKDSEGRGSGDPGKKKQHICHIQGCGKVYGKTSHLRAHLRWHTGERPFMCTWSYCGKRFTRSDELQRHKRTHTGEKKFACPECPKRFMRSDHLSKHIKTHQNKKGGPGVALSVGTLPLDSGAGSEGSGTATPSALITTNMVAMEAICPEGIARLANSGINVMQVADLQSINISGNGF
Chain of Heat shock factor protein 1 (Homo sapiens) (Q00613 whole entry, looked up, the tested form may be a part): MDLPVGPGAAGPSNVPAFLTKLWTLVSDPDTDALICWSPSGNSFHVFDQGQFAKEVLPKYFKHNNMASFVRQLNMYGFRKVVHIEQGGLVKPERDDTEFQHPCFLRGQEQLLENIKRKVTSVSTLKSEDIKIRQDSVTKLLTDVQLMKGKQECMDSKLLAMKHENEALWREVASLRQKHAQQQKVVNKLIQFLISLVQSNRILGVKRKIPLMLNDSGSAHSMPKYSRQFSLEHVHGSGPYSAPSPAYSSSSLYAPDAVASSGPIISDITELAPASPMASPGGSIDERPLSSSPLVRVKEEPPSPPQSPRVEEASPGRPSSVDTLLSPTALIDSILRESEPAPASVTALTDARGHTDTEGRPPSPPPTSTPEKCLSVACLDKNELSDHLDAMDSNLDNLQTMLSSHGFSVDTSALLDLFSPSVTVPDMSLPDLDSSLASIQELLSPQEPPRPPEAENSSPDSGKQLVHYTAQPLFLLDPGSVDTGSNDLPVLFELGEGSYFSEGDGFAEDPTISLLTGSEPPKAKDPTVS
Chain of Signal transducer and activator of transcription 3 (Homo sapiens) (P40763 whole entry, looked up): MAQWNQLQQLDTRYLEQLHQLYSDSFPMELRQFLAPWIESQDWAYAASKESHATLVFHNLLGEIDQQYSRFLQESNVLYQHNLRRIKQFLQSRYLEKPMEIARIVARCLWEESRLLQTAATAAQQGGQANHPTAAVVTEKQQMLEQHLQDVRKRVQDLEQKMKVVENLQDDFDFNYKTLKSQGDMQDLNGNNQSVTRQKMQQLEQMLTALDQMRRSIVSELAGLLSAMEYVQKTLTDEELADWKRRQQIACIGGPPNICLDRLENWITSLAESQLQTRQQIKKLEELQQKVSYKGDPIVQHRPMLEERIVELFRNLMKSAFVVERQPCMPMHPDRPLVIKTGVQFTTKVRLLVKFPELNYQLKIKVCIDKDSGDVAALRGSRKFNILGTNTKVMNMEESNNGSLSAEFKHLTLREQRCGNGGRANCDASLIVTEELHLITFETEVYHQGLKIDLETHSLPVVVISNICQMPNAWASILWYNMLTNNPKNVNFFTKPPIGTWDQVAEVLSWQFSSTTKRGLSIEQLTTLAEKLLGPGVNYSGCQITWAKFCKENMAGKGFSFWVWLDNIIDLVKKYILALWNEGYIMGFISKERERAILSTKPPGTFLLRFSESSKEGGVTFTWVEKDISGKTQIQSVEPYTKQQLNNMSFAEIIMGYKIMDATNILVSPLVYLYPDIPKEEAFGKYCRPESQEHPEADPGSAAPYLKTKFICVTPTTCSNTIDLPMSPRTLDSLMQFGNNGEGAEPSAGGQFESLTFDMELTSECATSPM
Chain of Hepatocyte nuclear factor 6 (Homo sapiens) (Q9UBC0 whole entry, looked up, the tested form may be a part): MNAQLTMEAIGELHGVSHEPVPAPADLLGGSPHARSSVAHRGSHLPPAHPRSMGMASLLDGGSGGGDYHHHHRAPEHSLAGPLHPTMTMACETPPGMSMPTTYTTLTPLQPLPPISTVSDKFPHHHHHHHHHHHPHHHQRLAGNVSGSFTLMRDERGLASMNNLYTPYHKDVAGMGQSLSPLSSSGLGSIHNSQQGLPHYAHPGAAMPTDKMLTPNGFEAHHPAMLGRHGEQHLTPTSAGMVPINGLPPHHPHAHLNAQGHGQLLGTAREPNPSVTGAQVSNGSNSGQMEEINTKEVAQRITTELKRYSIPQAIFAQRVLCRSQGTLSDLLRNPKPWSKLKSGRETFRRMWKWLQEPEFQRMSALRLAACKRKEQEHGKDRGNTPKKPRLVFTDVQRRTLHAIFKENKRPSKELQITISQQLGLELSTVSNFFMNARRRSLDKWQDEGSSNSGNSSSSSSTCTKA
Chain of Hypoxia-inducible factor 1-alpha (Homo sapiens) (Q16665 whole entry, looked up): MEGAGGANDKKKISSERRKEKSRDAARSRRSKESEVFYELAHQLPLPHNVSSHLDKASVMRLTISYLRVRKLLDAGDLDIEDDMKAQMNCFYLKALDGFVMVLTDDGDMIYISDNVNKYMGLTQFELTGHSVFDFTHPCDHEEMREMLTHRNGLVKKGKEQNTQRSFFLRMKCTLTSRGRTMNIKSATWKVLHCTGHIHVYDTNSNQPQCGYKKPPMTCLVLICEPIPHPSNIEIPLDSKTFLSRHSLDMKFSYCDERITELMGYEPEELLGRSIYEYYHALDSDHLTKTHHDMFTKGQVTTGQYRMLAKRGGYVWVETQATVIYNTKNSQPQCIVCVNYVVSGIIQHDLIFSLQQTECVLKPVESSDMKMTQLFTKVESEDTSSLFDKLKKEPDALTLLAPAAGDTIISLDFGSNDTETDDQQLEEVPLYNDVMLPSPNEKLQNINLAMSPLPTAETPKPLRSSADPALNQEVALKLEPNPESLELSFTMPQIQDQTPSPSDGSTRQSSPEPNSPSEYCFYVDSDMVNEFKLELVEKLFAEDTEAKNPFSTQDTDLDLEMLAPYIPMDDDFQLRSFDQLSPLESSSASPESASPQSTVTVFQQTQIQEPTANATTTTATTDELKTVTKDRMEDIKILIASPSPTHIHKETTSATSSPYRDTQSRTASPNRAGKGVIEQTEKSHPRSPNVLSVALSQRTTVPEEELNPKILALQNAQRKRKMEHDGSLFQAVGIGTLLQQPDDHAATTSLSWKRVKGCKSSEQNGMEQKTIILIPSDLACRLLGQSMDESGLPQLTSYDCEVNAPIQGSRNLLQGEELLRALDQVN

With `CNC(=S)NC`, the compound was classed as inactive in [1], in assay [2], in assay [3], in assay [4], in assay [5] and in assay [6]. Besides, the compound was classed as inactive in [7], in assay [8], in assay [9], in [10], in assay [11] and in [12]. Besides, the call in [14], in assay [15], in [16], in [17], in assay [18] and in assay [19] was inactive. Besides, the call in [20] was inactive. Moreover, the AC50 in assay [13] is 24.9 µM (active).
For `O=C(O)C(F)(F)C(F)(F)C(F)F`, the compound was classed as inactive in [1], in [2], in assay [3], in assay [4], in assay [5] and in assay [6]. In addition, the compound was classed as inactive in assay [7], in assay [8], in [9], in [10], in assay [11] and in assay [12]. Also, the call in assay [13], in [14], in [15], in [16], in assay [17] and in assay [18] was inactive. Besides, the call in assay [19] and in assay [20] was inactive.
Consider `O=C(O)C(F)(F)C(F)(F)C(F)(F)C(F)(F)C(F)(F)C(F)(F)C(F)(F)C(F)(F)C(F)(F)C(F)F`, for which the compound was classed as inactive in assay [1], in [2], in assay [3], in assay [5], in assay [6] and in assay [7]. The compound was classed as inactive in [8], in assay [9], in [11], in assay [12], in assay [15] and in assay [16]. For the same compound, the call in assay [17], in assay [18], in assay [19] and in assay [20] was inactive. The AC50 is 27.1 µM (active) in [4], 25.3 µM (active) in assay [10], 18.8 µM (active) in [13] and 9.33 µM (active) in [14].
Take `FC(F)(F)C(F)(F)C(F)(F)C(F)(F)C(F)(F)C(F)(F)C(F)(F)Br`: the call in assay [1], in assay [2], in assay [3], in assay [4], in assay [5] and in assay [6] was inactive. The compound was classed as inactive in assay [7], in [8], in [9], in assay [10], in [11] and in assay [12]. The compound was called inactive in [13], in assay [14], in [15], in assay [16], in assay [17] and in [18]. Also, the compound was called inactive in [19] and in [20].
`O=C(C=Cc1ccccc1)OCC=Cc1ccccc1`: the outcome in [1], in assay [2], in [3], in [4], in assay [5] and in [6] was inactive. Besides, the outcome in assay [7], in assay [8], in assay [9], in [10], in assay [11] and in assay [12] was inactive. The compound was classed as inactive in assay [14], in assay [15], in [16], in assay [17], in [18] and in assay [19]. In addition, in [20], the call was inactive. The half-maximal activity concentration (AC50) in [13] was 15.9 µM (active).
For `CCc1ccc(C(c2ccc(CC)cc2)C(Cl)Cl)cc1`, the result in assay [1], in assay [2], in assay [3], in assay [4], in [5] and in assay [6] was inactive. Further, the compound was classed as inactive in assay [7], in assay [8], in [9], in [10], in [11] and in [12]. In addition, the call in [14], in [15], in assay [16], in [17], in [18] and in assay [19] was inactive. Moreover, the outcome in assay [20] was inactive. Also, in assay [13], the AC50 was 2.28 µM (active).
